The list is not random: actives were taken first. Their share in the collection is about 8.7%.
Pf growth 96h: Primary qHTS for delayed death inhibitors of the malarial parasite plastid, 96 hour incubation. 320,000 tested, 6.9% active. AID 504834, 2011. P. falciparum luciferase reporter growth, 96 h. Potency, µM (highest dose often 28.7 µM), without a hit: top-dose activity change, negative = inhibition, actives largely listed as inhibitors
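Cell-based qHTS: luciferase-tagged P. falciparum in erythrocytes (2% hematocrit, 0.05% parasitemia final) incubated with compounds for 96 hours, 37 C, 5% CO2; luciferase detection reagent then added and luminescence measured.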
VACV Venus inh: qHTS for Stage-Specific Inhibitors of Vaccinia Orthopoxvirus: Venus Reporter Primary qHTS | AID 720580, 2013 | 330,000 tested, 0.46% active | Vaccinia virus Venus reporter expression, fluorescence | Potency, µM (series often up to 36.5 µM), inactives show at the top dose activity change, negative = inhibition, most hits filed as inhibitors; calls by dose curve; tested in A549 cells; further: nearly all actives have a fitted effect of over 30% in size
AMA1 RON2 block: qHTS for Inhibitors of AMA1-RON; Towards Development of Antimalarial Drug Lead: Primary Screen; AlphaScreen AMA1-biotinylated RON2 peptide binding; Potency, µM (series often up to 58.2 µM), for inactives: at the top dose activity change, negative = inhibition, hits mostly inhibitors; 360,000 tested, 0.2% active; AID 720542, 2013;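 further: 0% = vehicle wells and -100% = peptide control; nearly all actives have a fitted effect of over 45% in size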
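AMA1 (3D7) with his tag at 25 nM final met compounds first, then biotinylated RON2 peptide at 25 nM; detection used donor plus acceptor beads, 10 µg/mL apiece, read by AlphaScreen after 30 min at room temperature.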
VACV mCherry inh: qHTS for Stage-Specific Inhibitors of Vaccinia Orthopoxvirus: mCherry Reporter Primary qHTS. Vaccinia virus mCherry reporter infection, fluorescence. Potency, µM (highest dose often 36.5 µM), inactives show at the highest dose activity change, negative = inhibition, most hits filed as inhibitors. 310,000 tested, 0.63% active; calls by dose curve; tested in A549 cells; further: nearly all actives have a fitted effect of over 35% in size
Pf growth 48h: Primary qHTS for delayed death inhibitors of the malarial parasite plastid, 48 hour incubation | P. falciparum luciferase growth in erythrocytes, 48 h | Potency, µM (titrated, usually from 28.7 µM), for inactives: at the top dose activity change, negative = inhibition, hits mostly inhibitors | 310,000 tested, 5.9% active | AID 504832, 2011
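Compounds are pin-transferred into medium, infected erythrocytes (2% hematocrit, 0.1% parasitemia final) are added, and plates sit one parasite generation at 37 C in 5% CO2. Detection reagent is then added and luminescence measured.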
The depositor's hits bear a star. Unless noted, the call rests on the fitted dose curve; in most records, active means well fitted curve in the direction sought with a large enough effect; inconclusive means small, poorly fitted or top-dose-only effect, or another doubt; inactive means no such curve, though single readings can be large; an effect the other way counts as inactive or inconclusive. Unless noted, on the % scale 0 is the no-effect control and ±100 the full control effect; potency means the concentration at half of the fitted maximal effect.

How did Cc1cc(C)n(-c2nc3ccccc3c(=O)n2OCc2ccc(Cl)cc2)n1 do in these assays?
Pf growth 96h: inconclusive; AMA1 RON2 block: 1%; Pf growth 48h: inconclusive

What do the screens show for `Cc1ccc(CNC(=O)Cn2ccn(-c3ccc(F)cc3)c(=O)c2=O)cc1`?
VACV Venus inh: -13%; VACV mCherry inh: -5%

How did COCCNC(=O)c1c[nH]c2ccc(S(=O)(=O)Nc3ccccc3F)cc2c1=O do in these assays?
Pf growth 96h: -18%; AMA1 RON2 block: -1%; Pf growth 48h: 3%

What do the screens show for `c1csc(-c2nc3nc4ccccc4nc3n2Cc2ccc3c(c2)OCO3)c1`?
Pf growth 96h: 17%; VACV Venus inh: -15%; AMA1 RON2 block: 19%; VACV mCherry inh: -17%; Pf growth 48h: inconclusive

How did O=S(=O)(Nc1cc(C(F)(F)F)ccc1N1CCOCC1)c1ccc2ccccc2c1 do in these assays?
Pf growth 96h: 13µM*; VACV Venus inh: -18%; AMA1 RON2 block: -24%; VACV mCherry inh: -10%; Pf growth 48h: inconclusive

Results for COc1cc(C(CC(=O)Nc2ccc(F)cc2F)N2Cc3ccccc3C2=O)cc(OC)c1OC (stereo not given) ?
VACV Venus inh: 6%; VACV mCherry inh: 5%

How did CCS(=O)(=O)CCSc1nc2ccccc2o1 do in these assays?
Pf growth 96h: 64%; VACV Venus inh: -7%; AMA1 RON2 block: 1%; VACV mCherry inh: -11%; Pf growth 48h: 2%

Results for C[C@]12CC[C@H]3c4ccc(O)cc4CC[C@@H]3[C@H]1CC[C@@H]2OC(=O)CCC1CCCC1 ?
Pf growth 96h: 13µM*; Pf growth 48h: 17µM*

How did CCOc1ccccc1N=C1SC(CC(=O)Nc2ccc(OC)cc2OC)C(=O)N1CCC1=CCCCC1 (stereo not given) do in these assays?
Pf growth 96h: 4.1µM*; VACV Venus inh: -22%; AMA1 RON2 block: -14%; VACV mCherry inh: inconclusive; Pf growth 48h: inconclusive

What do the screens show for `COc1ccc(NC(=O)C/C(C)=N/NC(=O)C2CCCCC2)c([N+](=O)[O-])c1`?
Pf growth 96h: 10µM*; VACV Venus inh: -11%; AMA1 RON2 block: 22%; VACV mCherry inh: 0%; Pf growth 48h: 31%

What do the screens show for `COc1ccc(-c2cccc(-c3cc(=O)oc4cc(OC)cc(OC)c34)c2)cc1`?
VACV Venus inh: inconclusive; AMA1 RON2 block: -3%; VACV mCherry inh: inconclusive

Results for COc1cc(/C=C/C(=O)N2CCCN(C(=O)/C=C/c3cc(OC)c(OC)c(OC)c3)CC2)cc(OC)c1OC ?
Pf growth 96h: -25%; AMA1 RON2 block: 5%; Pf growth 48h: -25%

What do the screens show for `O=C(C(=O)c1ccc(O)cc1)c1ccccc1`?
Pf growth 96h: 227%; AMA1 RON2 block: -1%; Pf growth 48h: 2%

How did CN1CCN(C(=O)C2CCC(CNS(=O)(=O)c3cccc4cccnc34)CC2)CC1 (stereo not given) do in these assays?
Pf growth 96h: inconclusive; VACV Venus inh: -6%; AMA1 RON2 block: 2%; VACV mCherry inh: inactive

How did CC(=O)Nc1ccc(OC(=O)c2cc3cc(Br)ccc3oc2=O)cc1 do in these assays?
Pf growth 96h: 4.1µM*; VACV Venus inh: -4%; AMA1 RON2 block: 3%; VACV mCherry inh: -14%; Pf growth 48h: 4%

Results for NC(=S)N/N=C/c1cccc(/C=N/NC(N)=S)c1 ?
Pf growth 96h: 0%; VACV Venus inh: -5%; AMA1 RON2 block: 66%; VACV mCherry inh: -1%; Pf growth 48h: 63%

Results for O=[N+]([O-])c1ccc(C[n+]2cc(-c3ccccc3)n3c2CCCCC3)cc1 ?
Pf growth 96h: -84%; VACV Venus inh: -11%; AMA1 RON2 block: 7%; VACV mCherry inh: -7%; Pf growth 48h: 5.2µM*

Results for Cc1cc(C)n(-c2nc3ccccc3c(=O)n2OCC(=O)OCc2ccccc2)n1 ?
Pf growth 96h: inconclusive; VACV Venus inh: inconclusive; AMA1 RON2 block: 2%; Pf growth 48h: 1.5µM*

How did O=c1cccc2n1CC1CC2CN(Cc2cccc(Cl)c2Cl)C1 (stereo not given) do in these assays?
AMA1 RON2 block: -9%; Pf growth 48h: 4.7µM*

Results for CCCCOC(=O)c1ccc(NC(=S)NC(=O)c2ccco2)cc1 ?
Pf growth 96h: 12µM*; VACV Venus inh: -4%; AMA1 RON2 block: 23%; VACV mCherry inh: -23%; Pf growth 48h: inconclusive
